# EPAC2 ant val: validation of human EPAC2 antagonists | Potency, µM (titrated, usually from 112 µM), inactives show top-dose activity, negative = inhibition, actives largely listed as inhibitors | AID 1645886 | 16,000 tested, 1.7% active | EPAC2 Rap1B BODIPY-GDP exchange, fluorescence | Q8WZA2;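 further: 100% = activation by cAMP agonist control; nearly all actives have a fitted effect of over 40% in size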
#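 Normalized against a 6.5 mM cAMP agonist control, compounds were tested on 100 nM EPAC2 exchanging Rap1B-bound BODIPY-GDP (250 nM) for 50 uM GDP. Fluorescence drop (ex 480, em 540 nm) was tracked at room temperature over 30 min at 5-min intervals.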
# EPAC1 agonist: human EPAC1 agonism, validation. O95398. EPAC1 Rap1b BODIPY-GDP exchange, fluorescence. Potency, µM, for inactives: max response, positive = active, usual class: activators. 16,000 tested, 1% active. AID 1645883; further: nearly all actives have a fitted effect of over 70% in size
# Target sequence (O95398 whole entry, looked up): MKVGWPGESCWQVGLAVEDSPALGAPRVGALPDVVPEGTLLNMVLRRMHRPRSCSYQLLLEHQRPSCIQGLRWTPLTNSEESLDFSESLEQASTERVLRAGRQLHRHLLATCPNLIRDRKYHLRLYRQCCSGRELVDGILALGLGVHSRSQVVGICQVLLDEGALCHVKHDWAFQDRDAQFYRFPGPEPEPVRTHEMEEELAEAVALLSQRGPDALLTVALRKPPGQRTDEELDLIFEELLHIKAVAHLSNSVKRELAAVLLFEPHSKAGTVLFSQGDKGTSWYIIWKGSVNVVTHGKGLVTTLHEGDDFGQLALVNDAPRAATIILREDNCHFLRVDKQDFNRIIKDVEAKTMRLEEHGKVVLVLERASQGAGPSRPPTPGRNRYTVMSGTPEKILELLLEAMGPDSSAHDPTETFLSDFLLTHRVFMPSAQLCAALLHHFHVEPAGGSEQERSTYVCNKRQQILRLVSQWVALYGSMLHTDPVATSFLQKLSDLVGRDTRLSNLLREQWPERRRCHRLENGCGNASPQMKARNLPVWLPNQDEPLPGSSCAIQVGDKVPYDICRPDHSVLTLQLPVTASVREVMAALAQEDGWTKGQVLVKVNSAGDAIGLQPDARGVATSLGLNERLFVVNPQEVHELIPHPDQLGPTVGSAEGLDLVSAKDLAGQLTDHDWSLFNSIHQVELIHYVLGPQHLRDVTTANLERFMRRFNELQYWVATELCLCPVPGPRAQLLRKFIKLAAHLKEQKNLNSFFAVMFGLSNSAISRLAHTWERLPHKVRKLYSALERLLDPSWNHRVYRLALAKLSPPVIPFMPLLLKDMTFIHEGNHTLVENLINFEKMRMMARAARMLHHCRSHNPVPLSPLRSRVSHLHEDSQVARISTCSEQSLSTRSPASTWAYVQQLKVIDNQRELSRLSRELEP
# An asterisk follows results filed as active; u = inconclusive; ! = repeats disagree; [ ] = dose if it differs, or a comment. Compounds with a hit are over-represented: about 2.9% of the library has one in this group of screens. The call rests on the fitted dose curve; in most records, active means well fitted curve in the direction sought with a large enough effect; inconclusive means small, poorly fitted or top-dose-only effect, or another doubt; inactive means no such curve, though single readings can be large; an effect the other way counts as inactive or inconclusive. Unless noted, on the % scale 0 is the no-effect control and ±100 the full control effect; potency means the concentration at half of the fitted maximal effect.
SMILES,EPAC2 ant val,EPAC1 agonist
Cc1c(C(=O)N2CC3CCC2C3)sc2ncnc(NCCc3c[nH]c4ccccc34)c12 (centres undefined),-13.1%,2.7%
NC(Cc1c[nH]c2ccccc12)C(=O)O (centres undefined),-6.9%,25.2%
OCC(S)CS (centres undefined),-16.0%,11.6%
CS(=O)(=O)c1ccc(-c2cc(Br)sc2-c2ccc(F)cc2)cc1,39.8µM*,21.8%
COc1ccc(SC[C@H](Cc2ccccc2)N2CC[C@@H](C)CCC2=O)cc1,39.8µM*,5.2%
CCOC(=O)C1=C(C)NC(C)=C(C(=O)OC)C1c1cccc([N+](=O)[O-])c1 (centres undefined),7.94µM*!,0.1%
CC(C)(C)C1(O)CCN2CC3c4ccccc4CCc4cccc(c43)C2C1 (centres undefined),-10.9%,9.1%
COC(=O)c1cn([C@@H]2C[C@@H](C(=O)N3CCCCCC3)N(Cc3cc4ccccc4s3)C2)nn1,u,-6.6%
COc1ccccc1C(=O)N[C@@H]1c2ccccc2C2(CCN(Cc3c(O)cccc3OC)CC2)[C@H]1O,-10.3%,-4.9%
CC(C)(C)NC(=O)[C@H]1CC[C@H]2[C@@H]3CC=C4C=C(C(=O)O)CC[C@]4(C)[C@H]3CC[C@]12C,-5.4%,-60.1%
COCCn1c(=O)c(-c2cc(F)cc(F)c2)nc2cnc(Nc3cccc(OC)c3)nc21,0.2%,89.1µM*
Nc1nc(NC2CC2)c2ncn([C@@H]3C=C[C@@H](CO)C3)c2n1,2.0%,-15.3%
O=C1C[C@H]2C=CCc3cccc(c32)CN1Cc1ccc(F)cc1,u,25.6%
CC(C)C[C@@H](CO)N1CCN(Cc2ccccc2)CCC1=O,u,-1.8%
CN(C)c1ccc(/C=C/c2c3c(nc4ccccc24)CCCC3)cc1,83.9%,100µM*
Cc1cc2nc(N3CCCN(Cc4cccn4-c4ncccn4)CC3)nc(C)c2cc1C,-20.1%,7.1%
O=c1c(-c2ccccc2)nc2cnc(N3CCOCC3)nc2n1-c1ccccc1,-16.9%,-31.0%
Cc1cc(C)c(S(=O)(=O)Nc2cccc(C(F)(F)F)c2)c(C)c1,39.8µM*,-10.5%
CC(=O)c1ccc(F)c(-c2cc(C)cc3c2OC(CNC(=O)c2csc(C)n2)C3)c1 (centres undefined),-31.6%,8.3%
CC(C)C[C@@H](COc1ccccc1)N1CCN(Cc2ccccc2)CCC1=O,17.8µM*,-21.0%
CCOC(=O)C1=C(C)NC(C)=C(C(=O)OC)[C@H]1c1cccc([N+](=O)[O-])c1,17.8µM*,14.7%
COc1ccc(Oc2ncc3nc(C)c(=O)n(Cc4cccs4)c3n2)cc1,u,112µM*
CC(=O)N[C@@H](C=O)[C@H](O)[C@H](O)[C@@H](O)CO,2.5%,28.9%
CC[C@]1(c2ncc[nH]2)Cc2ccccc2O1,15.8µM*,5.9%
Cc1cc(C(=O)NCc2nc(-c3cccc(NC(=O)c4cc(C)oc4C)c3)oc2C)nc(C)n1,-16.0%,3.8%
SMILES,EPAC2 ant val,EPAC1 agonist
CCCCCCCCCCCCCCCC[n+]1ccc(/C=C/c2c[nH]c3ccccc23)cc1,491.1%,u
CO[C@H]1[C@H](NC(=O)c2ccsc2)c2ccccc2C12CCN(Cc1cc3ccccc3o1)CC2,-9.5%,28.7%
COC(=O)C1CCN(Cc2ccc3c(c2)CN(C(=O)c2cc4cc(F)ccc4[nH]2)CCO3)CC1,u,6.7%
COC(=O)C1=C(C)NC(C)=C(C(=O)OC(C)(C)CN(C)CCC(c2ccccc2)c2ccccc2)C1c1cccc([N+](=O)[O-])c1 (centres undefined),-27.9%,u
COc1ccc(C(=O)N2CCC3(CCN(Cc4cc(C(F)(F)F)cc(C(F)(F)F)c4)CC3)CC2)cc1,28.2µM*,-80.5%
O=C(Nc1ccc(Oc2ccc(Cl)cc2)c(Cl)c1)c1cc(I)cc(I)c1O,-17.6%,100µM*
Cc1ccc2[nH]nc(C(=O)N3CCOc4ccc(CN5CCc6sccc6C5)cc4C3)c2c1,-22.8%,-7.4%
[N-]=[N+]=NC[C@H](Cc1ccccc1)N1CC[C@@H](O)CCC1=O,-5.2%,12.5%
CC(=O)N[C@@H](Cc1c[nH]c2ccccc12)C(=O)OCc1cc(C(F)(F)F)cc(C(F)(F)F)c1,44.7µM*!,4.6%
COc1cccc(-c2nc3cc(SC)ccc3cc2CN(C(=O)c2csc(C)n2)C2CC2)c1,15.8µM*,-1.9%
c1ccc(-c2ccc(C(c3ccccc3)n3ccnc3)cc2)cc1 (centres undefined),50.1µM*,u
CCC(=O)OC(OP(=O)(CCCCc1ccccc1)CC(=O)N1C[C@H](C2CCCCC2)C[C@H]1C(=O)O)C(C)C (some centres undefined),-25.8%,-36.0%
COC(=O)C1CCN(Cc2ccc3c(c2)CN(C(=O)c2cc(-c4ccc(C)o4)[nH]n2)CCO3)CC1,u,-4.8%
O=c1c(-c2ccccc2)nc2cnc(N3CCNCC3)nc2n1Cc1ccc(F)cc1,-14.5%,-9.8%
Cc1[nH]c2ccccc2c1/C=C/c1ccc2ccccc2n1,-14.2%,100µM*
Cc1ccc(SC[C@H](Cc2ccccc2)N2CC[C@@H](C)CCC2=O)cc1,u,-25.3%
CO/N=C(\C(=O)N[C@@H]1C(=O)N2C(C(=O)O)=C(CSc3nc(C)c(CC(=O)O)s3)CS[C@H]12)c1csc(N)n1,17.9%,-8.4%
CCCN1CCC(=O)N([C@H](COc2ccccc2)Cc2ccccc2)CC1,16.3%,4.6%
CN(C)c1ncc2ncc(=O)n(Cc3cccs3)c2n1,44.7µM*,-5.8%
CN(C)c1ccc(-c2nc(N(C)Cc3ccco3)c3ccccc3n2)cc1,-16.3%,u
CC1=C(CC(=O)O)c2cc(F)ccc2/C1=C\c1ccc(S(C)(=O)=O)cc1,16.3%,9.4%
CN(C)C(=O)c1ccc(/C=C/c2ccnc3ccccc23)cc1,19.8%,u
C=C(NC(=O)C(=C)NC(=O)c1csc(C2=N[C@@H]3c4csc(n4)[C@H]4NC(=O)c5csc(n5)[C@H]([C@](C)(O)[C@@H](C)O)NC(=O)[C@H]5CSC(=N5)C(=CC)NC(=O)C([C@@H](C)O)NC(=O)c5csc(n5)[C@]3(CC2)NC(=O)[C@H](C)NC(=O)C(=C)NC(=O)[C@H](C)NC(=O)C([C@@H](C)CC)NC2C=Cc3c([C@H](C)O)cc(nc3C2O)C(=O)O[C@@H]4C)n1)C(N)=O (some centres undefined),0.3%[56.6 µM],-16.0%
COc1ccc2[nH]cc(CCNc3nc(-c4cccc(C#N)c4)nc4ccccc34)c2c1,-27.7%,112µM*
Cc1noc(C)c1-c1nccc(N(C)Cc2ccco2)n1,-17.9%,-2.2%
